MARV entry inh: qHTS for Inhibitors of binding or entry into cells for Marburg Virus | Marburg virus pseudotype entry/binding inhibition, cell-based | Potency, µM (titrated, usually from 49.2 µM), actives largely listed as inhibitors | 18,000 compounds, 6.5% hits
Lassa entry: qHTS for Inhibitors of binding or entry into cells for Lassa Virus; Lassa virus pseudotyped entry inhibition, cell-based qHTS; Potency, µM (titrated, usually from 49.2 µM), hits mostly inhibitors; 18,000 compounds, 4.1% hits; AID 720533, 2013
Numbers stand for hits; n = inactive; u = inconclusive; x = no result shown; ! = not active in a repeat; [ ] = another dose, or the depositor's remark. Compounds with a hit are over-represented: about 8% of the library has one in this group of screens. The call rests on the fitted dose curve; tested in HEK293 cells.

SMILES	MARV entry inh	Lassa entry
C[C@]12CC[C@@H]3c4ccc(O)cc4CC[C@H]3[C@@H]1CC[C@@H]2O	n	14.1µM!
Cn1cnc([N+](=O)[O-])c1Sc1ncnc2nc[nH]c12	10µM!	u
C(=Cc1nc(-c2ccccc2)oc1Nc1ccc2ccccc2c1)c1ccccc1	n[8.59 µM]	n[8.59 µM]
CC=C[C@@H]1Oc2ccc(OC)cc2N2C(=O)[C@H](C)[C@@H](OCOC)[C@H]12	n[8.59 µM]	n[8.59 µM]
c1ccc2c(c1)CCCC2C1=NCCN1 (configuration not stated)	n	n
Oc1ccc(Cl)cc1	n	n
CCCCC(O)c1ccccc1 (configuration not stated)	n	n
COc1cccc([C@@H]2Oc3ccc(OC)cc3C(=O)[C@@H]2OC(=O)N[C@H]2CCCc3ccccc32)c1	n[8.59 µM]	n[8.59 µM]
CC(CC(C#N)(c1ccccc1)c1ccccc1)N(C)C (configuration not stated)	31.6µM	u
COc1ccccc1N1CCNCC1	n	n
CCN(CC)CCOC(=O)C(Cc1cccc2ccccc12)CC1CCCO1 (configuration not stated)	10µM	u
C=CCOC(=O)N[C@H](c1ccccc1)[C@H](C)C=CCC(=O)OC	n[8.59 µM]	n[8.59 µM]
CN(CCCN1c2ccccc2CCc2ccccc21)CC(=O)c1ccc(Cl)cc1	7.9µM	u
O=C1N(CC2CC2)c2cccc(Br)c2[C@@]12O[C@H](COc1ccccc1)CC1=CCCC12 (some centres not stated)	u	n[8.59 µM]
CC(=O)O[C@@H]1C[C@@]2(C)C(c3ccoc3)C[C@H]3O[C@]32[C@]2(C)C(=O)C(O)=C3C(C)(C)C(=O)C=C[C@]3(C)C12 (some centres not stated)	8.91µM	8.91µM
CCC=CCCC(OC(=O)c1ccc(Br)cc1)C1=CCCCC1=O (configuration not stated)	n[8.59 µM]	n[8.59 µM]
COC(=O)Nc1nc2ccc(C(=O)c3ccccc3)cc2[nH]1	u	n
CC(C)[C@H]1COc2cc(Br)ccc2S(=O)(=O)N1C(=O)c1ccc(F)cc1F	n	n
CCN(CC)CCOc1ccccc1OC	n	n
COc1cccc(CO[C@H]2C=C[C@@H](c3ccccc3)O[C@H]2CN=[N+]=[N-])c1	n[8.59 µM]	n[8.59 µM]
C=CCP1(=O)O[C@H](C=C)C[C@H](C=C)O1 (some centres not stated)	n	n
CC(C)C[C@H]1C(=O)N2CCC[C@H]2[C@]2(O)O[C@](NC(=O)[C@@H]3C=C4c5cccc6[nH]c(Br)c(c56)C[C@H]4N(C)C3)(C(C)C)C(=O)N12	u	25µM!
CC(C)(C)c1nc(-c2ccccc2)oc1Nc1ccc2ccccc2c1	n[8.59 µM]	n[8.59 µM]
CCCCN1CC(COCc2ccccc2)Oc2cccc(Oc3ccc(C)cc3)c2S1(=O)=O (configuration not stated)	n	x
C[C@H]1[C@H](N=[N+]=[N-])[C@H](O)CCO[C@@H]1c1ccccc1	n[8.59 µM]	n[8.59 µM]
SMILES	MARV entry inh	Lassa entry
O=C(NN=C1C[C@@H](O)[C@H](O)[C@H]2[C@@H]3C(=O)N(C4CCCCC4)C(=O)[C@@H]3CC[C@H]12)OCc1ccccc1	u	n[8.59 µM]
Cc1ccc(NC2=CC(=O)c3sc(C)nc3C2=O)cc1	4µM	3.5µM
Cc1c(C)n(CCN(C)C)c2ccc(C(=O)OCCN(C)C)cc12	4µM	32µM
O=C(c1ccc(N2CCC(NCCCn3ncc4ccccc43)CC2)cc1)N1CCOCC1	u	n
O=C(OCc1cn([C@@H]2C[C@H](c3ccc(Cl)cc3)N(Cc3cccs3)C[C@@H]2O)nn1)c1ccccc1	n	x
CC(=O)Oc1ccccc1C(=O)O	n	n
Nc1ccc(/C=C/c2ccc(N)cc2S(=O)(=O)O)c(S(=O)(=O)O)c1	25µM	n
COC[C@H]1O[C@@H](c2c(OC)cc(OC)cc2OC)[C@H](OC)[C@@H](OC)[C@H]1OC	n[8.59 µM]	n[8.59 µM]
CCN1C(=NCc2cccc(C(F)(F)F)c2)NC(c2cccc(C(F)(F)F)c2)C(C(=O)OC)=C1C (configuration not stated)	n[8.59 µM]	n[8.59 µM]
Cc1ccccc1OC[C@H](O)CO	n	n
COC(=O)[C@]1(C)CC[C@@]2(C)CC[C@@]3(C)C4=CC=C5C(=CC(=O)C(O)=C5C)[C@@]4(C)CC[C@@]3(C)C2C1 (some centres not stated)	3.5µM	5.6µM
CC(C)OC(=O)[C@H](C)NC(=O)N1CCc2nc(COc3ccccc3)c3c(c2C1)CO[C@@H](C)C3	n[8.59 µM]	n[8.59 µM]
CC(C)C1C(=O)N(Cc2cn(CC3CCCCC3)nn2)CCS(=O)(=O)N1Cc1ccc(-c2ccc(Cl)nc2)cc1 (configuration not stated)	u	n
CNC(=O)c1cncc(C=Cc2c(C)cccc2C)c1	u	n
O=C(C[C@H]1C(=O)N(c2ccccc2)C[C@@H]1c1ccccc1)Nc1ccccc1	n	n
CCCCCCN1C[C@H](O)[C@@H](n2cc(COC(=O)c3ccccc3)nn2)C[C@H]1c1ccccc1	u	n
COC(=O)C1=C2C=C(C)CC(C)N2C(=O)NC1c1ccccc1 (configuration not stated)	n[8.59 µM]	n[8.59 µM]
CO[C@H]1C[C@@H]2CC[C@@H](C)[C@@](O)(O2)C(=O)C(=O)N2CCCC[C@H]2C(=O)OC([C@H](C)C[C@@H]2CC[C@@H](O)[C@H](OC)C2)CC(=O)[C@H](C)/C=C(\C)[C@@H](O)[C@@H](OC)C(=O)[C@H](C)C[C@H](C)/C=C/C=C/C=C/1C (some centres not stated)	35.5µM!	28.2µM!
CCCCc1c(O)n(-c2ccccc2)[nH]c1=O	n	10µM
O=C(O)c1cccc(-c2noc(-c3ccccc3F)n2)c1	3.2µM	8.9µM
COc1ccc(CNc2nc(-c3ccccc3CN(C)C)nc3ccccc23)c(OC)c1	7.94µM	u
CCOC(=O)C(CCc1ccccc1)NC1CCc2ccccc2N(CC(=O)O)C1=O (configuration not stated)	n	n
NC[C@H](O)c1ccc(O)c(O)c1	28.2µM	n
Cc1ccccc1Nc1oc(-c2ccccc2)nc1C=Cc1ccccc1	n[8.59 µM]	n[8.59 µM]
C=CCN1C[C@H](C(=O)N(CCCN(C)C)C(=O)NCC)C[C@@H]2c3cccc4[nH]cc(c34)C[C@H]21	7.9µM	n
SMILES	MARV entry inh	Lassa entry
COc1ccc([C@]23Cc4cc(OC)c(OC)cc4[C@H](O2)C2=C(CC4(CCCCC4)OC2=O)O3)cc1	n[8.59 µM]	n[8.59 µM]
O=C(NC(CC1=CCCCC1)c1ccc2c(c1)OCO2)C(F)(F)F (configuration not stated)	n[8.59 µM]	n[8.59 µM]
C[C@@]12CC[C@@H]3c4ccc(O)cc4CC[C@H]3[C@H]1CC[C@H]2O	n	n
COC(=O)CC=C[C@@H](C)[C@H](OC)c1cc(F)ccc1Br	n[8.59 µM]	n[8.59 µM]
COC(=O)c1cc(C(=O)OC)n2c(C)cc3ccccc3c12	n[8.59 µM]	n[8.59 µM]
COC1C=CC23c4cc5c(cc4CN(CC2O)C3C1)OCO5 (configuration not stated)	2.24µM	7.08µM
COc1ccc2c(c1)C[C@@H](C)O[C@]21C(=O)Nc2ccccc21	n[8.59 µM]	n[8.59 µM]
